Records with an inconclusive call do not appear. A call without a number means that no potency is given here. Active and inactive are the calls of the source. The call rests on the fitted dose curve; in most records, active means well fitted inhibition curve with a large enough effect; inconclusive means small, poorly fitted or top-dose-only effect; inactive means flat fitted curve, though single readings scatter.
Each molecule was assayed against Ubiquitin carboxyl-terminal hydrolase 1 (Homo sapiens) (UniProt O94782) (assay: Inhibitors of USP1/UAF1: Pilot qHTS (AID 504865; further: nearly all actives have a fitted effect of over 35% in size;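 on activity change, negative = inhibition: rhodamine fluorescence freed from ubiquitin-rhodamine substrate followed over time; top concentration of the series differs between compounds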)). Conditions: purified USP1/UAF1, Ub-rhodamine cleavage fluorescence; series mostly up to 114 µM.
Procedure, shortened: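 In 50mM HEPES pH 7.8 containing 0.5mM EDTA, 1mM TCEP, 0.1 mg/ml BSA and 0.01% Tween-20, 1nM USP1/UAF1 is exposed to compound for 15 min, then Ub-Rho (150nM final) is added and fluorescence is read over time.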
Potency means the concentration at half of the fitted maximal effect.

Chain of Ubiquitin carboxyl-terminal hydrolase 1 (Homo sapiens) (O94782 whole entry, looked up): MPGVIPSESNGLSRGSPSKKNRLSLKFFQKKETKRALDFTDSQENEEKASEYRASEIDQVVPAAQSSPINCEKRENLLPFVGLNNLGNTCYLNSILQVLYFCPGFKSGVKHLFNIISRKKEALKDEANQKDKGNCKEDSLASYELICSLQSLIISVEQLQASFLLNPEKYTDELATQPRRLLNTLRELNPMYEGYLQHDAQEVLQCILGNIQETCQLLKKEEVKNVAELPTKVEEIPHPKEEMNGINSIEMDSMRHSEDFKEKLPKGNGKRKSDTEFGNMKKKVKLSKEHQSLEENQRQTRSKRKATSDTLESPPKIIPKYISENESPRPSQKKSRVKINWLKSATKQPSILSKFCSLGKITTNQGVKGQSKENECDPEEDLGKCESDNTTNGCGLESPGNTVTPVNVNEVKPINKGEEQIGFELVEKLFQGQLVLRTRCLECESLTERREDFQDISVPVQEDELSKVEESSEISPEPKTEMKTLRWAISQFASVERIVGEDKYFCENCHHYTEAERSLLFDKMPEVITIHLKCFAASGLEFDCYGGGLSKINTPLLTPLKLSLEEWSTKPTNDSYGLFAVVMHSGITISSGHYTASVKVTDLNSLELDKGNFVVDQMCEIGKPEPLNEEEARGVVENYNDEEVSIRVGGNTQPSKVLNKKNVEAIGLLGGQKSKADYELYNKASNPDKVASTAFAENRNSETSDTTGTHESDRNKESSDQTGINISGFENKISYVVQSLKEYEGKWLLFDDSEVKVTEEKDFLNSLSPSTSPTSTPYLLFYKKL

Structure (SMILES) | Potency | activity change, negative = inhibition
CCCCCCCCCCCC[n+]1ccc2ccccc2c1 | 89.1 µM (active) | –
Cc1ccccc1 | inactive | –
CCOc1ccc2c(c1)C(C)=CC(C)(C)N2 | – | -8.83% [at 11.4 µM] (inactive)
CN1Cc2c(N)cccc2C(c2ccccc2)C1 (centres undefined) | inactive | –
Nc1c(N=Nc2ccc(-c3ccc(N=Nc4cc(S(=O)(=O)O)c5ccccc5c4N)cc3)cc2)cc(S(=O)(=O)O)c2ccccc12 | 15.8 µM (active) | –
COC(F)(F)C(Cl)Cl | inactive | –
C=CCSSSCC=C | inactive | –
CCCCC(CC)COC(=O)CC(C(=O)OCC(CC)CCCC)S(=O)(=O)O (centres undefined) | 50.1 µM (active) | –
CCCC(=O)Nc1ncnc2c1ncn2C1OC2COP(=O)(O)OC2C1OC(=O)CCC (centres undefined) | inactive | –
CC1(C)S[C@@H]2[C@H](NC(=O)[C@@H](NC(=O)N3CCNC3=O)c3ccccc3)C(=O)N2[C@H]1C(=O)O | inactive | –
CCCCCCCCCCCCCCCC(=O)OCC(COC(=O)CCCCCCCCCCCCCCC)OC(=O)CCCCCCCCCCCCCCC | inactive | –
O=C(COc1ccc(Cl)cc1)OCCNC12CC3CC(CC(C3)C1)C2 | inactive | –
CCCCCCOc1ccc(C(=N)N(CCCC)CCCC)c2ccccc12 | 39.8 µM (active) | –
COc1ccc2c3c1O[C@H]1C[C@@H](O)C=C[C@@]31CCN(C)C2 | inactive | –
CC(=O)Oc1cc(C)c(OC(C)=O)c2ccccc12 | inactive | –
C[C@H]1C[C@H]2[C@@H]3CCC4=CC(=O)C=C[C@]4(C)[C@@]3(F)[C@@H](O)C[C@]2(C)[C@@]1(O)C(=O)CO | inactive | –
Nc1c(Br)cc(Br)cc1CNC1CCC(O)CC1 (centres undefined) | inactive | –

Structure (SMILES) | Potency | activity change, negative = inhibition
Cc1c(C)c2c(c(C)c1O)CC[C@@](C)(CCC[C@@H](C)CCC[C@@H](C)CCCC(C)C)O2 | inactive | –
O=C(O)CCC(=O)C(=O)O | inactive | –
O=S(=O)(O)c1cc(O)c2c(N=Nc3ccc(Nc4ccccc4)c4c(S(=O)(=O)O)cccc34)cc(S(=O)(=O)O)cc2c1 | 11.2 µM (active) | –
CC1=C(/C=C/C(C)=C/C=C/C(C)=C/C=C/C=C(C)/C=C/C=C(C)/C=C/C2=C(C)CCCC2(C)C)C(C)(C)CCC1 | inactive | –
O=C1C(=O)c2ncccc2-c2cccnc21 | 50.1 µM (active) | –
NC(=O)c1ncn(C2OC(CO)C(O)C2O)n1 (centres undefined) | inactive | –
COCC(=O)Nc1cc(Sc2ccccc2)ccc1N=C(NC(=O)OC)NC(=O)OC | inactive | –
CC(C)(C)C(=O)OCOC(=O)[C@@H]1N2C(=O)[C@@H](N=CN3CCCCCC3)[C@H]2SC1(C)C | inactive | –
C=C1C(=CC=C2CCC[C@@]3(C)[C@@H]2CC[C@H]3[C@H](C)CCCC(C)C)C[C@@H](O)C[C@@H]1O | 22.4 µM (active) | –
CCCCCCC(O)C/C=C/CCCCCCCC(=O)O (centres undefined) | inactive | –
CC(C(=O)O)c1ccc(N2Cc3ccccc3C2=O)cc1 (centres undefined) | inactive | –
CCOC(C)=O | inactive | –
O=S(=O)(O)O | inactive | –
COC(=O)CCC(=O)CN | inactive | –
O=S(=O)(O)c1ccc2c(N=Nc3ccc(S(=O)(=O)O)c4ccccc34)c(O)c(S(=O)(=O)O)cc2c1 | 17.8 µM (active) | –
CCC(=O)NCCC1CCc2ccc3c(c21)CCO3 (centres undefined) | inactive | –
CC[N+](C)(C)Cc1ccccc1Br | inactive | –

Reference: PubChem BioAssay (NCATS)
